Results as given in PubChem BioAssay (NCI).
Several values for one entry are separate records, joined by “and”; a condition that tells them apart may be missing. Equal entries are not always repeated. The panel holds about 79,000 compounds, 15% with a hit somewhere; the sample as a whole holds those more often. The source holds several records for some structures; these can differ, active in one and inactive in another. Activity calls are given as the source filed them. Cut-off read from the data, not from the text of the source: active = growth inhibition above about 70%; inactive = the rest.

Tests used:
[1] = NCI Yeast Anticancer Drug Screen. Data for the rad50 strain (AID 155);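 note: 0% = growth of vehicle-only cultures of the same strain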; settings: S. cerevisiae rad50 strain growth inhibition, stronger effect = higher value
Procedure, shortened: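 Vehicle-treated cultures provide the reference for the growth inhibition reported for compound-exposed, repair-deficient yeast.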

[2] = NCI Yeast Anticancer Drug Screen. Data for the mec2-1 strain (AID 157); settings: S. cerevisiae mec2-1 strain, stronger effect = higher value
Procedure, shortened: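 Mutant yeast (mec2-1) grown with compound; growth inhibition relative to vehicle control reported.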

[3] = NCI Yeast Anticancer Drug Screen. Data for the sgs1 mgt1 strain (AID 161);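 note: 0% = growth of cultures given vehicle only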; settings: S. cerevisiae sgs1 mgt1 strain, stronger effect = higher value
Procedure, shortened: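 This yeast growth screen uses a strain with defined DNA-repair lesions; compound-treated growth is compared with vehicle-treated growth.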

[4] = NCI Yeast Anticancer Drug Screen. Data for the cln2 rad14 strain (AID 165);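 note: 0% = growth equal to vehicle treated cultures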; settings: S. cerevisiae cln2 rad14 strain, stronger effect = higher value
Procedure, shortened: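 Readout is yeast growth inhibition versus vehicle-treated controls, using a strain with cln2 and rad14 alterations exposed to compound.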

[5] = NCI Yeast Anticancer Drug Screen. Data for the bub3 strain (AID 167); settings: S. cerevisiae bub3 mutant strain, stronger effect = higher value
Procedure, shortened: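 Mutant yeast screening strain plus compound; vehicle-treated cultures serve as the 0% inhibition reference.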

[6] = NCI Yeast Anticancer Drug Screen. Data for the mlh1 rad18 strain (AID 175); settings: S. cerevisiae mlh1 rad18 strain growth inhibition, stronger effect = higher value
Procedure, shortened: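 Genetically defined yeast (DNA repair-deficient) exposed to compounds; growth inhibition determined relative to vehicle.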

[7] = at 5.0 µM (retest, dose inferred, filed as 0.5)
[8] = at 50.0 µM (retest, dose inferred, filed as 5.0)

| Compound | growth inhibition [1, 7] | growth inhibition [1, 8] | growth inhibition ([1]; at 50.0 µM) | growth inhibition [2, 7] | growth inhibition [2, 8] | growth inhibition ([2]; at 50.0 µM) | growth inhibition [3, 7] | growth inhibition [3, 8] | growth inhibition ([3]; at 50.0 µM) | growth inhibition [4, 7] | growth inhibition [4, 8] | growth inhibition ([4]; at 50.0 µM) | growth inhibition [5, 7] | growth inhibition [5, 8] | growth inhibition ([5]; at 50.0 µM) | growth inhibition [6, 7] | growth inhibition [6, 8] | growth inhibition ([6]; at 50.0 µM) |
| --- | --- | --- | --- | --- | --- | --- | --- | --- | --- | --- | --- | --- | --- | --- | --- | --- | --- | --- |
| Cc1cccc(Cc2ccccc2Cl)c1O | 0% (inactive) | 93% (active) | 83.2% (active) | -1% (inactive) | 93% (active) | 38% (inactive) | 1% (inactive) | 80% (active) | 89.2% (active) | -7% (inactive) | 84% (active) | 98.6% (active) | -1% (inactive) | 82% (active) | 89.8% (active) | -2% (inactive) | 81% (active) | 46.2% (inactive) |
| CC(=O)/C(=C\c1ccc(Cl)c(Cl)c1)C(=O)CCN(C)C | 13% (inactive) and 6% (inactive) | 42% (inactive) and 30% (inactive) | 49.2% (inactive) and 56% (inactive) | 13% (inactive) and -8% (inactive) | 43% (inactive) and 26% (inactive) | 78.2% (active) and 42.8% (inactive) | 22% (inactive) and 9% (inactive) | 45% (inactive) and 50% (inactive) | 58.6% (inactive) and 63.7% (inactive) | 19% (inactive) and 16% (inactive) | 17% (inactive) and 21% (inactive) | 18.8% (inactive) and 41.1% (inactive) | 5% (inactive) and 18% (inactive) | 41% (inactive) and 42% (inactive) | 58% (inactive) and 58.1% (inactive) | 20% (inactive) and 8% (inactive) | 50% (inactive) and 49% (inactive) | 74.2% (active) and 72.2% (active) |
| C=C1C(=O)OC2CC(C)C3C4OC4C(O)C3(C)C(O)C12 (centres undefined) | 2% (inactive) | 0% (inactive) | 69.9% (inactive) | 2% (inactive) | 4% (inactive) | 39.1% (inactive) | 4% (inactive) | 8% (inactive) | 65.7% (inactive) | -3% (inactive) | -6% (inactive) | 50.4% (inactive) | 2% (inactive) | 6% (inactive) | 71% (active) | 0% (inactive) | -2% (inactive) | 63.6% (inactive) |
| O=[N+]([O-])c1ccc(N/N=C/CC(O)(C(F)(F)F)C(F)(F)F)c([N+](=O)[O-])c1 | 0% (inactive) | 98% (active) | 88.6% (active) | -1% (inactive) | 98% (active) | 91.5% (active) | -1% (inactive) | 97% (active) | 91.8% (active) | 25% (inactive) | 98% (active) | 88% (active) | 13% (inactive) | 98% (active) | 86.4% (active) | 3% (inactive) | 98% (active) | 89.9% (active) |
| Clc1cc(Cl)c(Cl)nn1 | 13% (inactive) | 83% (active) | 59.6% (inactive) and 86% (active) | 3% (inactive) | 38% (inactive) | 2.1% (inactive) and 44.9% (inactive) | -1% (inactive) | 24% (inactive) | 3.1% (inactive) and 15.5% (inactive) | -8% (inactive) | 25% (inactive) | -7.45% (inactive) and 16.4% (inactive) | 6% (inactive) | 48% (inactive) | 18.6% (inactive) and 60.8% (inactive) | 1% (inactive) | 45% (inactive) | 15.8% (inactive) and 25% (inactive) |
| CC(=O)Nc1ccc(S(=O)(=O)N(CCO)CCO)cc1 | -2% (inactive) | -4% (inactive) | 15.2% (inactive) | -12% (inactive) | -5% (inactive) | 98.5% (active) | -12% (inactive) | -4% (inactive) | 40.5% (inactive) | 0% (inactive) | 1% (inactive) | 57% (inactive) | -7% (inactive) | 1% (inactive) | 80.7% (active) | -20% (inactive) | -9% (inactive) | 91.2% (active) |
| COc1ccc2nc3cc(Cl)ccc3c(NCCCNCc3cc(OC)c(OC)c(OC)c3)c2c1 | 18% (inactive) | 92% (active) | 98.2% (active) | -3% (inactive) | 62% (inactive) | 98.3% (active) | 6% (inactive) | 87% (active) | 98.3% (active) | 21% (inactive) | 83% (active) | 98.8% (active) | 22% (inactive) | 82% (active) | 98.8% (active) | 3% (inactive) | 92% (active) | 98% (active) |
| CC1=CC(C)=Nc2ccc(Cl)cc2N1 | -2% (inactive) | 9% (inactive) | -1.1% (inactive) and 52% (inactive) | 2% (inactive) | 2% (inactive) | 11.4% (inactive) and 2.6% (inactive) | -4% (inactive) | -1% (inactive) | -5.1% (inactive) and 41% (inactive) | 1% (inactive) | 7% (inactive) | -15.9% (inactive) and -11.8% (inactive) | -2% (inactive) | -7% (inactive) | -2.9% (inactive) and 21.6% (inactive) | -2% (inactive) | 7% (inactive) | 9.35% (inactive) and 75.1% (active) |
| CC(C)OC(=S)SSC(=S)OC(C)C | 5% (inactive) and 11% (inactive) | 99% (active) and 98% (active) | 99.4% (active) | 4% (inactive) and 0% (inactive) | 100% (active) and 98% (active) | 99.5% (active) | 1% (inactive) and 9% (inactive) | 99% (active) and 100% (active) | 99.3% (active) | 33% (inactive) and 9% (inactive) | 94% (active) and 84% (active) | 98.4% (active) | 7% (inactive) and 2% (inactive) | 99% (active) and 100% (active) | 99% (active) | -1% (inactive) and 18% (inactive) | 99% (active) and 94% (active) | 98.3% (active) |
| CN1CCCc2cc(/C=C\c3ccnc4ccccc34)ccc21 | -2% (inactive) | 94% (active) | 96% (active) | -10% (inactive) | 97% (active) | 97.1% (active) | -10% (inactive) | 96% (active) | 98.3% (active) | -6% (inactive) | 94% (active) | 93% (active) | -7% (inactive) | 94% (active) | 96.8% (active) | -21% (inactive) | 96% (active) | 97.4% (active) |
| CN1CCN(CCCN2c3ccccc3Sc3ccc(C(F)(F)F)cc32)CC1 | -13% (inactive) and -1% (inactive) | 98% (active) and 94% (active) | 98.8% (active) and 83.9% (active) | -9% (inactive) and -29% (inactive) | 98% (active) and 70% (active) | 99.2% (active) and 83.9% (active) | -7% (inactive) and 0% (inactive) | 95% (active) and 73% (active) | 99.2% (active) and 84.9% (active) | -31% (inactive) and 3% (inactive) | 84% (active) and 78% (active) | 98% (active) and 84.7% (active) | -13% (inactive) and -27% (inactive) | 98% (active) and 95% (active) | 99.2% (active) and 86.2% (active) | -8% (inactive) and -9% (inactive) | 99% (active) and 96% (active) | 99.6% (active) |
| CC(C)OP(=O)(OC(C)C)C(=Nc1ccccc1)NNc1ccc([N+](=O)[O-])cc1 | -22% (inactive) | -15% (inactive) | 71.1% (active) | -21% (inactive) | 2% (inactive) | 16.6% (inactive) | -13% (inactive) | 15% (inactive) | 22.7% (inactive) | -33% (inactive) | -6% (inactive) | -18.8% (inactive) | -17% (inactive) | -20% (inactive) | 43.6% (inactive) | -8% (inactive) | 7% (inactive) | 44% (inactive) |
| OCC1OC(Sc2ncc[nH]2)C(O)C(O)C1O (centres undefined) | -12% (inactive) | 4% (inactive) | 5.1% (inactive) and 4.95% (inactive) | -1% (inactive) | -10% (inactive) | -7.25% (inactive) and -9.95% (inactive) | -30% (inactive) | -11% (inactive) | -4.55% (inactive) and -7.65% (inactive) | 11% (inactive) | 3% (inactive) | 4.15% (inactive) and 44.2% (inactive) | 0% (inactive) | 0% (inactive) | -1.3% (inactive) and -3.2% (inactive) | -18% (inactive) | -14% (inactive) | -17.8% (inactive) and -16.8% (inactive) |
